Compound activity from PubChem.
Many of the other results were omitted from the sample, so hits are more common in it than they were.
Epigenetic derep: Quantitative High-Throughput Screen for Regulators of Epigenetic Control; murine LDR cells, GFP reporter derepression, 30 h; Potency, µM (series often up to 53.9 µM), usual class: activators; 280,000 tested, 0.2% active; note: nearly all actives have a fitted effect of over 60% in size
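Murine LDR cells bearing a silenced CMV-driven GFP reporter were exposed to compound for 30 h at 37 C. After PBS washes, GFP-positive cells (20-120 um objects) counted by laser-scanning microplate cytometry.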
PINK1 modulator: A Quantitative High throughput Screen to Identify Chemical Modulators of PINK1 Expression. PINK1 immunofluorescence, high-content cytometry, 24 h. Potency, µM (top dose mostly 76.6 µM), hits mostly activators. 410,000 tested, 0.2% active; active = well fitted activation curve with a large enough effect; inconclusive = small, poorly fitted or top-dose-only effect; cell line not stated here; note: nearly all actives have a fitted effect of over 65% in size
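PINK1 protein level read as immunofluorescence by microplate cytometer in a fixed, stained stable cell line after 24 h exposure to five compound concentrations, with CCCP as control.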
HTT cytoprotect: qHTS Multiplex Assay to Identify Dual Action Probes in a Cell Model of Huntington: Cytoprotection (ATP). PC12 HTT-Q103 induced, cytoprotection, ATP luminescence, 40 h. Potency, µM (series often up to 56.4 µM), actives largely listed as activators. 230,000 tested, 0.14% active; note: nearly all actives have a fitted effect of over 45% in size
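Compounds were screened for protection of PC12 cells against cell death after tebufenozide induction (100 nM final) of mutant Huntingtin exon 1 (Q103) fused to GFP.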
HttQ103 aggreg: qHTS Multiplex Assay to Identify Dual Action Probes in a Cell Model of Huntington: Aggregate Formation (GFP); 220,000 tested, 1.1% active; PC12 HttQ103-GFP aggregates, Acumen cytometry, 40 h; Potency, µM (top dose mostly 46.1 µM), actives largely listed as inhibitors; AID 1688, 2009; note: nearly all actives have a fitted effect of over 60% in size
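Ecdysone-promoter PC12 model expressing HTT exon 1 Q103 fused to GFP, induced by tebufenozide at 100 nM final. Compounds titrated; aggregates sized 1–25 µm scored on a 488 nm laser cytometer.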
Hits are given with their value; – = inactive; ? = inconclusive; · = no result given; ! = not active in a repeat; [ ] = dose if it differs, or a comment. Unless noted, calls come from the whole dose curve; as a rule, active = well fitted curve in the direction sought with a large enough effect; inconclusive = small, poorly fitted or top-dose-only effect, or another doubt; inactive = no such curve, though single readings can be large; an effect the other way counts as inactive or inconclusive.

SMILES	Epigenetic derep	PINK1 modulator	HTT cytoprotect	HttQ103 aggreg
CCOC(=O)c1sc(=S)n(C)c1NC(=O)c1cccc(Br)c1	–	39.8µM	–[10 µM]	–[9.22 µM]
CCn1nc([N+](=O)[O-])c(C(C#N)c2nc3ccccc3n2C)c(Cl)c1=O (centres undefined)	–	–	–[10 µM]	–
CCN(CC)C(=O)CSc1nc(O)c(Cc2ccc(OC)cc2)c(=O)[nH]1	·	–	·	·
CC(C)OC(=O)c1cc(NC(=S)Nc2ccc([N+](=O)[O-])cc2)cc(C(=O)OC(C)C)c1	–	14.1µM	–[10 µM]	?
COCCn1nc2cc(C(=O)NCc3cc(C(F)(F)F)cc(C(F)(F)F)c3)ccc2c1OC	–	–	0.71µM	–
Cc1ccc(C)c(OCc2nc3ccccc3[nH]2)c1	–	–	–[10 µM]	–
CN(Cc1cccs1)c1ncnc2sccc12	–	–	–[10 µM]	3.2µM
Cn1c(CCN2CCCC2)nc2cc(NC(=O)COc3ccc(Cl)cc3)ccc21	·	–	·	·
O=C(CN1CCCCCC1)NCc1ccccc1	–	–	–[10 µM]	–
CCCSc1nsc(NC(=O)Nc2ccc(F)cc2F)n1	·	13µM	·	·
Oc1ccc(Cl)cc1N=Cc1sc2ccccc2c1Cl	–	–	2.24µM	?
O=C1c2c(O)ccc(O)c2C(=O)c2c(NCCNCCO)ccc(NCCNCCO)c21	13µM!	–	–	10µM
CCOc1ccc(-c2nnn(CCC#N)n2)cc1OC	–	–	·	·
Cc1nc2sccc2c(=O)n1N	–	–	3.55µM	–
FC(F)Sc1ccc(NC(=S)NCc2ccccc2)cc1	–	14.1µM	–	–
Cc1cccc(NC(=O)CN2C(=O)S/C(=C\c3ccc(O)c([N+](=O)[O-])c3)C2=O)c1	–	–	–	–
CCn1c(-c2ccc(N)cc2)nc2ccccc21	–	–	–	–
N#Cc1c(C(F)(F)F)cc(-c2ccccc2)nc1SCc1nc(N)nc(N2CCOCC2)n1	6.31µM	–	–	–
Cn1cnc([N+](=O)[O-])c1S(=O)(=O)c1cccc(Cl)c1	?	–	·	5.62µM
CC(=O)c1cccc(NC(=O)Cn2nc(C)n3cccc3c2=O)c1	?	–	·	·
O=C1/C(=C\c2cc([N+](=O)[O-])ccc2O)SC(=S)N1Cc1ccc(Cl)cc1	·	14µM	·	·
Cc1ccc(-n2c(C)cc(C(=O)CSc3nncs3)c2C)cc1	–	–	–	10µM
CCCOCc1cc(CN2CCN(c3ccccc3OC)CC2)c(O)c2ncccc12	3.55µM	–	·	·
Cc1ccc(S(=O)(=O)C2C(=O)N(C)C3(C)CC2c2ccccc2O3)cc1C (centres undefined)	–	–	3.98µM	?
Cc1cccc(C)c1NC(=O)c1c(-c2ccccc2)noc1C	–	·	–	?
SMILES	Epigenetic derep	PINK1 modulator	HTT cytoprotect	HttQ103 aggreg
CN(C)S(=O)(=O)c1cccc(NC(=S)N/N=C/C2CC=CCC2)c1 (centres undefined)	–	–	–	–
Cc1nc(N2CCC(C)CC2)c2c(C)c(C(=O)Nc3ccc(C(F)(F)F)cc3)sc2n1	–	39.8µM	–	–
CCOc1ccc(-n2nnc3c(=O)n(CC(=O)c4ccccc4)cnc32)cc1	–	–	–[10 µM]	–
CC(=O)Nc1ccc(Nc2ncnc3c2cnn3-c2ccccc2)cc1	–	–	–	–
Cc1ccc(CNC(=O)CC2Oc3ccc(Cl)cc3NC2=O)cc1 (centres undefined)	–	–	·	·
CCOC(=O)C1=C(c2ccccc2)OC(N)=C(C#N)C1c1cccnc1 (centres undefined)	–	–	–	–
O=C(CN(c1cccc(C(F)(F)F)c1)S(=O)(=O)c1ccc(Cl)c([N+](=O)[O-])c1)NCc1ccc(F)cc1	–	–	–[10 µM]	–
O=C(c1cc2sccc2n1Cc1ccccc1)N1CCN(c2nc3ccccc3s2)CC1	–	–	–	7.94µM
CCc1cccc(NC(=O)NC(=O)Cn2nnc(C(=O)OC)c2C(=O)OC)c1	–	–	–[10 µM]	–
CN(Cc1ccccc1F)c1ncnc2sccc12	·	–	·	·
O=C(NCc1ccccn1)Nc1cc(Cl)ccc1Cl	·	–	·	·
CCOC(=O)N1CCN(C(=O)c2cc(COc3ccc4ncccc4c3)on2)CC1	–	–	–[10 µM]	–[9.22 µM]
Cc1ccc(-n2nc3c(n2)/C(=N/O)CC/C3=N\O)cc1	–	–	–[10 µM]	–
Cc1ccc(OCC(=O)Nc2ccc(-n3cnnn3)cc2)c(C)c1	·	–	·	·
CCn1c(O)c(/C=N/N=C/c2ccc(OC)cc2)c2cc(C3=NNC(=O)CC3)ccc21	7.08µM	?	–[10 µM]	–[9.22 µM]
CCN(CC)c1ccc2nc3ccc(N)cc3[n+](-c3ccccc3)c2c1	·	10µM	·	·
CCN(CC)S(=O)(=O)c1cc([N+](=O)[O-])ccc1N=Nc1c(O)[nH]c2ccccc12	17.8µM	11.2µM	–[10 µM]	–
CN=C1C([N+](=O)[O-])=CC=C2C1=NC1(CCCCC1)N2O	–	–	–[10 µM]	–
COc1cc2ncnc(NCc3ccc(C)cc3)c2cc1OC	–	–	–[10 µM]	35µM
O=C(Nc1ccon1)Nc1cccc(Cl)c1Cl	·	–	·	·
Cc1csc(NC(=O)CSc2nnc(-c3cc(C)on3)o2)n1	–	–	–[0.074 µM]	–
Cc1csc(=O)n1CC(=O)Nc1ccc(Cl)c(Cl)c1	·	–	·	·
Nc1cccc(Oc2ccc3c(c2)C(=O)N(CCO)C3=O)c1	·	–	·	·
CCCN1C(=O)/C(=C/C=C2\N(CC)c3ccccc3C2(C)C)SC1=S	3.16µM	–	–	–
c1ccc(Nc2ncnc3sc4c(c23)CCC4)cc1	–	–	–	–
SMILES	Epigenetic derep	PINK1 modulator	HTT cytoprotect	HttQ103 aggreg
CC1(C)N=C(SCC(=O)Nc2ccccc2)C(c2ccc(Cl)cc2)=N1	–	–	18µM	–
CCC(C)Cn1c(COc2ccc(OC)cc2)nc2ccccc21 (centres undefined)	–	–	·	·
CS(=O)(=O)N(CC(=O)NCc1cccnc1)Cc1ccc(Cl)cc1	–	–	–[0.074 µM]	–
O=C(CSc1c2c(nc3ccccc13)CCC2)N1CCCC1	–	–	10µM	?
C=CCc1ccccc1OCc1nc2ccc(C)cc2[nH]1	–	39.8µM	·	·
CSc1nc(N)nc2c1ncn2Cc1ccccc1	·	–	·	·
